Consider 5 compounds from PubChem BioAssay.

The structures appear in SMILES notation. The source made the active and inactive calls.

One experiment concerns the target Albumin (Bos taurus) (UniProt P02769). The experiment is described as follows: compounds binding labelled BSA control protein – biochemical, small-molecule microarray, Alexa647 label, 635/667 nm fluorescence, artefact control for SMM control protein annotation, profiling panel (AID 1118).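 Note: score merges 667 nm emission intensity and signal-to-noise per printed compound spot.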 The following applies: BSA-A647 binding, fluorescence 635 nm, higher = more signal.

A short description of experiment [1]: probe aXIP binding to arrayed compounds – biochemical, NeuroSMM set, 635/667 nm fluorescence, primary screen (AID 1119).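 Note: probe is the protein aXip251-270 applied at 1 µg/mL to compound-printed slides; binding of probe to printed compounds measured as 667 nm fluorescence plus signal to noise.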 The following applies: small-molecule microarray, higher = more signal, called active from +8 up or from −8 down.
A short description of experiment [2]: probe aNOTCH3 binding on compound microarray – biochemical, small-molecule microarray, 635/667 nm fluorescence, primary screen (AID 1120).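 Note: probe is a biotin-tagged antibody raised against NOTCH3 rather than NOTCH3 protein; score merges spot fluorescence near 667 nm with spot signal to noise.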 The following applies: higher = more signal.
Experiment [3] in a line: probe aNOTCH2 binding on compound microarray – biochemical, small-molecule microarray, 635/667 nm fluorescence, primary screen (AID 1121).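 Note: score merges feature fluorescence read at 667 nm with its signal to noise.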 The following applies: higher = more signal.
Experiment [4] concerns the target Carbonic anhydrase 2 (Homo sapiens) (UniProt P00918). The experiment is described as follows: compounds binding carbonic anhydrase 2 – biochemical, small-molecule microarray, Alexa647-labelled CAII, profiling panel (AID 1122). Conditions: CAII-A647 binding fluorescence, higher = more signal.
A short description of experiment [5]: COS7 lysate on small-molecule microarray, probe aHis, 635 nm (AID 1123).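 Note: z-score combines 667nm fluorescence intensity with signal-to-noise per printed compound spot.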 Conditions: COS7 cell lysate, fluorescence, higher = more signal.
Experiment [6] in a line: probe aLAP1 signal on lysate-treated microarray – cell lysate, small-molecule microarray, COS7 lysate, primary screen (AID 1124).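 Note: lysate comes from COS7 cells expressing LAP1 and is applied at 0.3 µg/mL; score merges spot fluorescence near 667 nm with signal-to-noise over triplicate slides.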 Conditions: probe aLAP1, fluorescence, higher = more signal.
For the next experiment, the system named is Sam68 (KHDRBS1). Kind of experiment: compounds binding KHDRBS1 protein – biochemical, small-molecule microarray, 635 nm fluorescence, primary screen (AID 1125).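 Note: score merges 667 nm channel intensity with signal to noise over triplicate slides.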 Conditions: higher = more signal.
Experiment [7] relates to Chordin-like protein 2 (CHRDL2). Kind of experiment: compounds binding chordin-like 2 – biochemical, small-molecule microarray, 635 nm fluorescence, primary screen (AID 1126).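 Note: printed compound slides probed with Chrdl2 protein at 4 µg/mL for 1 h at 4 C; score merges 667 nm emission intensity with signal to noise over three replicate slides.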 Conditions: fluorescence 635 nm, higher = more signal.
For experiment [8], the target named is Concanavalin-A (Canavalia ensiformis) (UniProt P02866). The experiment is described as follows: compounds binding concanavalin A lectin – biochemical, small-molecule microarray, Alexa647 label, 635 nm, artefact control for SMM control protein annotation, primary screen (AID 1127).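 Note: z combines 667 nm emission intensity with signal-to-noise across three replicate slides.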 Conditions: ConA-A647 binding fluorescence, higher = more signal.
A short description of experiment [9]: compounds binding Alexa647 anti-His antibody – biochemical, small-molecule microarray, 635 nm fluorescence, artefact control for SMM control protein annotation, primary screen (AID 1128).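 Note: score merges feature fluorescence with signal-to-noise for each printed compound spot.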 Conditions: higher = more signal.
For experiment [10], the system named is Human papillomavirus type 1a E7 protein (residues 1-88). Kind of experiment: HPV1a E7 small-molecule binders, primary screen, biochemical, small-molecule microarray, residues 1-88, 635 nm (AID 1129). Conditions: small-molecule microarray binding, fluorescence 635 nm; higher = more signal.
For experiment [11], the target named is Focal adhesion kinase 1 (Homo sapiens) (UniProt Q05397). Kind of experiment: PTK2 protein binding on printed compound slides – biochemical, small-molecule microarray, 635/667 nm fluorescence, BSA, DTT, primary screen (AID 1130).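 Note: composite of spot emission at 667 nm and signal to noise over triplicate slides.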 The following applies: 635 nm fluorescence, higher = more signal.
Experiment [12] deals with Fibrinogen (Alexa647-labelled). The experiment is described as follows: Alexa647-fibrinogen binding to printed small molecules – biochemical, small-molecule microarray, 635/667 nm fluorescence, artefact control for SMM control-protein annotation, profiling panel (AID 1131).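 Note: z-score merges 667 nm fluorescence with per-spot signal-to-noise over triplicate slides.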 The following applies: fibrinogen-A647 binding fluorescence, higher = more signal.
In experiment [13] the target is Follistatin (Homo sapiens) (UniProt P19883). Kind of experiment: FST protein binding to printed compounds – biochemical, small-molecule microarray, 635/667 nm fluorescence, primary screen (AID 1132). Conditions: 635 nm fluorescence, higher = more signal.
Experiment [14] concerns the target Fibroblast growth factor 2 (Homo sapiens) (UniProt P09038). The experiment is described as follows: basic fibroblast growth factor binding to printed compounds – biochemical, small-molecule microarray, 635/667 nm fluorescence, primary screen (AID 1133). Conditions: FGF2, fluorescence 635/667, higher = more signal.
The nature of experiment [15]: JC-1 mitochondrial potential readout, lung cancer cells – cell-based, A549, JC-1 fluorescence, basal, 24 h, 100 nL, profiling panel (AID 1138).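 Note: A549 lung adenocarcinoma cells under basal conditions with no added stimulus; test concentration not given here.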 The following applies: higher = more signal.
Another experiment concerns Lefty1. The experiment is described as follows: Lefty1 protein binding to printed compounds – biochemical, small-molecule microarray, 635/667 nm fluorescence, primary screen (AID 1139). Conditions: fluorescence 635/667, higher = more signal.
The test system of experiment [16] is wheat germ agglutinin (Triticum aestivum), Alexa647-labelled. The experiment is described as follows: Alexa647-WGA lectin binding to printed small molecules – biochemical, small-molecule microarray, 635/667 nm fluorescence, artefact control for SMM control-protein annotation, profiling panel (AID 1140).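 Note: score merges 667 nm feature emission with signal to noise over triplicate slides.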 Conditions: WGA-A647 binding, 635 nm fluorescence, higher = more signal.

The target in experiment [17] is Luciferin 4-monooxygenase (Photinus pyralis) (UniProt P08659). Kind of experiment: inhibition of purified Photinus pyralis luciferase – biochemical, luminescence, purified enzyme, 2006 set, primary screen (AID 1141).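 Note: cell-free assay with purified firefly luciferase at 100 ng per well in PBS; test concentration not given here.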 Conditions: purified firefly luciferase, SteadyGlo luminescence, 30 min; higher = more signal, called active from +8 up or from −8 down.
Luciferin 4-monooxygenase (Photinus pyralis), sequence (P08659 whole entry, looked up): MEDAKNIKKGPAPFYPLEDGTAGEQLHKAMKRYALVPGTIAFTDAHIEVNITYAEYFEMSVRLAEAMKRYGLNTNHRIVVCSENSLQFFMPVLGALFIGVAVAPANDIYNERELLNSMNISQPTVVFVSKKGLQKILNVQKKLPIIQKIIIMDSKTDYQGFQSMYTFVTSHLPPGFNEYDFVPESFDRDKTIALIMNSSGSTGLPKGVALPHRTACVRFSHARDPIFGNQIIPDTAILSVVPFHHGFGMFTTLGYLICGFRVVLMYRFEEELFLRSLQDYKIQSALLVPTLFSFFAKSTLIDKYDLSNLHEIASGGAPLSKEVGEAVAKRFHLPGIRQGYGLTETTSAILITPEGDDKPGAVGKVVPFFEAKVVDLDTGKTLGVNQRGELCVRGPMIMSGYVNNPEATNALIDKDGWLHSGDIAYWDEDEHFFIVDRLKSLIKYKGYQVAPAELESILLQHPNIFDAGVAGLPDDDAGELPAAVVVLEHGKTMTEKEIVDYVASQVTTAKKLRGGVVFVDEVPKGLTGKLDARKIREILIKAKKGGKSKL

Fibroblast growth factor 2 (Homo sapiens), sequence (P09038 whole entry, looked up): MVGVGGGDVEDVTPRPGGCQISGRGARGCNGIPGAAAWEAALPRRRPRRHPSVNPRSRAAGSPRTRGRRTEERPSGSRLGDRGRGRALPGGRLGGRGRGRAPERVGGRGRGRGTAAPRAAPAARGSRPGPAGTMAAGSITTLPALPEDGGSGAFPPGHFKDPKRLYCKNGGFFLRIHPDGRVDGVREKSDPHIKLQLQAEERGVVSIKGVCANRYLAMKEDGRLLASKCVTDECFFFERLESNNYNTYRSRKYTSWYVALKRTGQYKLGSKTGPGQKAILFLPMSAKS
Follistatin (Homo sapiens), sequence (P19883 whole entry, looked up): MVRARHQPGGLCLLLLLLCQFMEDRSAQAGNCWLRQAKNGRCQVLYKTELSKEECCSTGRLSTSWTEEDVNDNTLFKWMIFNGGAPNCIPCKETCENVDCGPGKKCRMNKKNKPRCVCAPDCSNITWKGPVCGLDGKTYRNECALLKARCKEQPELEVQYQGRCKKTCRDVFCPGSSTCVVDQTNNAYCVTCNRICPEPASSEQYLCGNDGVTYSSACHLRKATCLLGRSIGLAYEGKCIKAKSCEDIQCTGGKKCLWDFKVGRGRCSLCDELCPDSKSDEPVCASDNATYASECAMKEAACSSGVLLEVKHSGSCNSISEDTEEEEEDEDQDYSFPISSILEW
Concanavalin-A (Canavalia ensiformis), sequence (P02866 whole entry, looked up): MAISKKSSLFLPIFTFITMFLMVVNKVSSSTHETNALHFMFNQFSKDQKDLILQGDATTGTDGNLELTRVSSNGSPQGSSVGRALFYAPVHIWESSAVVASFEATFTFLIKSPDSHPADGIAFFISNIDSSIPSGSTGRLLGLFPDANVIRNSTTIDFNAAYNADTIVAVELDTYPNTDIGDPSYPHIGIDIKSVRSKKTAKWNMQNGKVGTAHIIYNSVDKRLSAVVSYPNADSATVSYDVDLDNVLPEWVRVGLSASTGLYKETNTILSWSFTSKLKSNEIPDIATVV
Albumin (Bos taurus), sequence (P02769 whole entry, looked up): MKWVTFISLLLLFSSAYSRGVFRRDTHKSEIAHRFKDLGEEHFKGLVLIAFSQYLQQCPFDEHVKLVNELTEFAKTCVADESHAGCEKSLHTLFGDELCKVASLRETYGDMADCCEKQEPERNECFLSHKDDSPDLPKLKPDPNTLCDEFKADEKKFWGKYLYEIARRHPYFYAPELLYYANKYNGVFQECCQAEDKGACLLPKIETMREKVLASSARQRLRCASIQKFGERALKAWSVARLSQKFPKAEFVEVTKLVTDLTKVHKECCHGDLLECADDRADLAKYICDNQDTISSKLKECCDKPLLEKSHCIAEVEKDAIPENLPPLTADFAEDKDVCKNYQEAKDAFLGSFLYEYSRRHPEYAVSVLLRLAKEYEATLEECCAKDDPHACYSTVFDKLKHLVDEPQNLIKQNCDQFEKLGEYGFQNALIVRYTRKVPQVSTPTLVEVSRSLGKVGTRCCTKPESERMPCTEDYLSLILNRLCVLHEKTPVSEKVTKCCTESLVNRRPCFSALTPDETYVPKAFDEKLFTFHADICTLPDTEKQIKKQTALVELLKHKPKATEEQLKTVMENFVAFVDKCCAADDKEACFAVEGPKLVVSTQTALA
Focal adhesion kinase 1 (Homo sapiens), sequence (Q05397 whole entry, looked up): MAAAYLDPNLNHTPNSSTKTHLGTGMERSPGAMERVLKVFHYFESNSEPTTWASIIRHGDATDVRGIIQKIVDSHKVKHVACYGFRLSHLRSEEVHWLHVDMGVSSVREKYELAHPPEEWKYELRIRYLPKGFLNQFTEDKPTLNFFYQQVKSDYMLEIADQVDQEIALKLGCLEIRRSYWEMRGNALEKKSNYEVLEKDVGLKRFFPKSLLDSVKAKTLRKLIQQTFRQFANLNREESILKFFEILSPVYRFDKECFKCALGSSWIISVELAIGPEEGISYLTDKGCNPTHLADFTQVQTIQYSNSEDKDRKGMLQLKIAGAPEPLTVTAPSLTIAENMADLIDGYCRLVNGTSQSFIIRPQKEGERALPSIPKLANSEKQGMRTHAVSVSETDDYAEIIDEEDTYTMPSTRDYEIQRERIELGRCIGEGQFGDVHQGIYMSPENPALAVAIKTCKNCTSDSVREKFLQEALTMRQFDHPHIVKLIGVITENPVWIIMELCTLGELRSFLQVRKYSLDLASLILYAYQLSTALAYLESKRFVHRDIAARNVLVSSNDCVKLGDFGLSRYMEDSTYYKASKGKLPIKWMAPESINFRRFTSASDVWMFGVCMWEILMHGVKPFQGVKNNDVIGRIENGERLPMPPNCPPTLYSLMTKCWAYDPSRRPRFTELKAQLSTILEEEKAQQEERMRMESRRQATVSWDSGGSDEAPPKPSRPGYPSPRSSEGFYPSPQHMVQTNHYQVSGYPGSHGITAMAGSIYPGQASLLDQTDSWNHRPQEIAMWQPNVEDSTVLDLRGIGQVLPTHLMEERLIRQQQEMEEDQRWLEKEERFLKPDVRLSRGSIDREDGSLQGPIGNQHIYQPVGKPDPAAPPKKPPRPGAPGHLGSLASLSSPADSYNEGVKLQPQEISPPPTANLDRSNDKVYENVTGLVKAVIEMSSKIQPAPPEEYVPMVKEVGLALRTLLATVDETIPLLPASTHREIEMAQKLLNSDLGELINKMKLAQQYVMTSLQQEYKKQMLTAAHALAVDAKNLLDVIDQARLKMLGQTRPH

Consider `CCCC=C(CCC)[C@@H](NS(=O)(=O)c1cccc(C(F)(F)F)c1)c1ccc(C(=O)OC)cc1`, for which the composite z-score is -0.0532 with Albumin (Bos taurus); 1.7 in [2]; 1.06 in experiment [3]; 0.169 in experiment [4]; 0.455 in [5]; 0.134 in [6]. Moreover, the composite z-score is 0.601 in the experiment on Sam68 (KHDRBS1); -1.35 in experiment [7]; 0.804 in experiment [8]; 0.54 in [9]; 0.4 in experiment [10]; -0.209 in experiment [11]. In addition, the composite z-score in experiment [12] was 0.436; in [13], 0.572; in experiment [14] it was 0.319; with Lefty1 it was 0.0304; in [16] it was 0.295. The composite Z-score in experiment [1] was 0.136 (inactive). The z-score in [15] is 0.622; in experiment [17] it was 2.82 (inactive).
In the case of `C#CCCCON=C1C[C@@H](O)[C@@H](O)[C@@H]2[C@@H]3C(=O)N(Cc4ccc5c(c4)OCO5)C(=O)[C@@H]3CC[C@H]12`, the composite z-score in the experiment with Albumin (Bos taurus) is 0.86; in experiment [2], 0.116; in [3], -0.181; in experiment [4], 0.495; in experiment [5], 1.21; in experiment [6] it was 0.786. Moreover, the composite z-score is 1.15 with Sam68 (KHDRBS1); 0.558 in [7]; 0.752 in [8]; 0.833 in [9]; 0.57 in [10]; 0.168 in experiment [11]. Also, the composite z-score in experiment [12] is 0.573; in experiment [13] it was 1.03; in experiment [14] it was 0.4; in the experiment with Lefty1, 1.59; in experiment [16], -0.142. The composite Z-score in experiment [1] is 0.756 (inactive). The z-score in [15] was -0.421; in experiment [17] it was 0.975 (inactive).
As for `C=CC[C@]1(C(=O)O)N=C(c2ccc(OCCCO)cc2)O[C@H]1c1ccccc1N=[N+]=[N-]`, the composite z-score was 0.548 with Albumin (Bos taurus); 0.0807 in experiment [2]; -0.159 in experiment [3]; 0.668 in experiment [4]; 1.45 in experiment [5]; 1.24 in experiment [6]. Further, the composite z-score was 0.0203 with Sam68 (KHDRBS1); -0.37 in experiment [7]; 0.642 in experiment [8]; 0.258 in experiment [9]; -0.171 in experiment [10]; 0.0806 in experiment [11]. Besides, the composite z-score in [12] was -0.17; in experiment [13], -0.0493; in experiment [14], -0.124; in the experiment with Lefty1, -1.09; in experiment [16], 0.0828. The composite Z-score in [1] was 0.0407 (inactive). Further, the z-score is 1.28 in [15] and -12.3 (active) in experiment [17].
Regarding `C=CCNC(=O)[C@H]1[C@@H]2C(=O)O[C@@H](c3ccccc3)[C@@H](c3ccccc3)N2[C@@H](c2ccc(O)cc2)[C@]12C(=O)Nc1ccc(C#CCNC(N)=O)cc12`, the composite z-score with Albumin (Bos taurus) was -0.273; in experiment [2], -0.174; in [3], 0.12; in experiment [4], 0.78; in [5] it was 0.789; in [6] it was 0.0128. The composite z-score in the experiment with Sam68 (KHDRBS1) is 0.213; in [7] it was -1.02; in experiment [8], -0.649; in [9], -1.09; in [10], -0.572; in experiment [11], 0.199. Also, the composite z-score was -1.04 in experiment [12]; 0.094 in [13]; -0.415 in experiment [14]; -0.886 with Lefty1; -0.52 in experiment [16]. In experiment [1], the composite Z-score is 0.593 (inactive). Moreover, the z-score in experiment [15] is -0.171; in [17] it was -1.25 (inactive).
Consider `CCN1C(C)=C(C(=O)OC)[C@@H](c2ccccc2)N2C(=O)[C@](O)(C(=O)OC)[C@@H](c3ccccc3)C(C(=O)c3ccccc3)=C12`, for which the composite z-score was 0.325 with Albumin (Bos taurus); 0.541 in experiment [2]; -0.112 in experiment [3]; 0.401 in experiment [4]; 0.915 in experiment [5]; 0.629 in experiment [6]. Further, the composite z-score in the experiment on Sam68 (KHDRBS1) was 0.723; in experiment [7], 0.309; in [8], 0.352; in [9] it was 0.0774; in experiment [10], 0.778; in experiment [11], 0.0079. Also, the composite z-score in [12] is 0.983; in [13], 0.411; in experiment [14] it was 0.411; in the experiment on Lefty1 it was 0.717; in experiment [16], 0.593. For the same compound, the composite Z-score in experiment [1] is 0.111 (inactive). Also, the z-score is 1.58 in experiment [15] and -1.2 (inactive) in experiment [17].
